# The panel holds about 83,000 compounds, 20% with a hit somewhere; the sample as a whole holds those more often.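 The test compound was applied at a single concentration to cells in 96-well plates for 48 hours, and percent growth was recorded.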 Unmarked numbers belong to inactive results. Active and inactive are the calls of the source. The calls were made as follows: active = growth percent below 10; inactive = the rest.
# Experiments:
# Assay in all cases: NCI-60 one-dose screen, 48 h (100 = growth as untreated, 0 = no growth, -100 = all killed)
# Conditions in all cases: 10 µM unless noted
# SK-MEL-2 melanoma = system: SK-MEL-2 melanoma
# EKVX NSCLC = system: EKVX NSCLC
# SN12C renal = system: SN12C renal
# UO-31 renal = system: UO-31 renal
# TK-10 renal = system: TK-10 renal
# ACHN renal = system: ACHN renal
# CAKI-1 renal = system: CAKI-1 renal
# A498 renal = system: A498 renal
# CCRF-CEM leukemia = system: CCRF-CEM leukemia
# MOLT-4 leukemia = system: MOLT-4 leukemia
Structure (SMILES),growth (SK-MEL-2 melanoma),growth (EKVX NSCLC),growth (SN12C renal),growth (UO-31 renal),growth (TK-10 renal),growth (ACHN renal),growth (CAKI-1 renal),growth (A498 renal),growth (CCRF-CEM leukemia),growth (MOLT-4 leukemia)
COc1ccc(-c2nc3ccc4[nH]ncc4c3c3c2CCCC3)cc1B(O)O,56.1%,17.7%,52%,33.7%,49.5%,20.9%,-1.55% (active),8.27% (active),46.8%,48.8%
COc1ccc2c(c1)O/C(=C\c1cccc(OCC(=O)Nc3nc(C)c(C)s3)c1)C2=O,89.3%,-13.4% (active),33.8%,-74.9% (active),111%,98.7%,-82.7% (active),114%,-66.8% (active),19.2%
Cc1ccc(S(=O)(=O)NCC[C@@H]2C[C@H]2c2cc3ccccc3s2)cc1,111%,95%,91.6%,84%,110%,102%,79.6%,81.7%,96.4%,92.6%
CC(=O)c1nc(Nc2ccc(C)cc2)sc1C,102%,74.4%,102%,81.6%,120%,102%,87.9%,66.2%,95.6%,96.1%
COc1ccc(-c2nc(SCCC(C)C)nc(N/N=C\c3cccc([N+](=O)[O-])c3)c2C#N)cc1,80.4%,40.9%,35.5%,7.32% (active),42.5%,15.8%,22.6%,41.2%,45.8%,73.1%
O=C1Nc2ccccc2/C1=C/c1cn(C(=O)c2ccc(Cl)cc2)c2ccccc12,120%,59%,95.4%,74.7%,130%,103%,59.1%,116%,104%,109%
COc1ccc(-c2cc(-c3cc(OC)c(OC)c(OC)c3)c(C#N)c(N3CCOCC3)n2)cc1O,68.2%,59.8%,60.1%,56.8%,73.3%,66.7%,51.5%,74.8%,42.8%,55.4%
COc1ccc2c(c1)O/C(=C\c1cccc(OCC(=O)Nc3nc4ccccc4s3)c1)C2=O,91.8%,100%,43.7%,-61.3% (active),132%,98.2%,-88.3% (active),110%,-61.4% (active),18.4%
Fc1cnc(NC2CC2)nc1-c1cnc2ccc(N3CCOCC3)cn12,-34.1% (active),-19.5% (active),8.74% (active),7.85% (active),6.32% (active),3.03% (active),4.17% (active),-29.5% (active),6.3% (active),2.32% (active)
O=C(/C=C/c1c(Cl)nc2sccn12)c1ccc(F)c(F)c1,74.7%,74%,76.5%,64%,91.6%,81.1%,81.2%,73.6%,71.7%,66.7%
Cn1cc2c(c1)-c1nc(Nc3ccccc3)ncc1CC2,73.6%,54.6%,64.8%,46.2%,61.9%,47.8%,48.8%,6.32% (active),61.2%,44.6%
N#C/C(=C\c1ccc(-c2ccccc2F)o1)c1nc(-c2ccco2)cs1,96.5%,67%,96.7%,68.8%,65.2%,90.4%,56.8%,66.9%,95%,91.9%
O=C(Cc1ccc(F)c(F)c1)Nc1cc(C2(C(F)(F)F)CC2)nn1Cc1ccccc1,-32.9% (active),6.62% (active),6.15% (active),-3.87% (active),3.48% (active),-13.2% (active),-18.4% (active),-34% (active),20.1%,8.42% (active)
Cc1cc(C(=O)c2ccccc2)c(C)c2c1[nH]c1ccc(Cl)cc12,52.1%,42.8%,22.1%,25%,93.7%,24.8%,24.7%,-11.8% (active),8.5% (active),15.9%
